The list is not random: actives were taken first. Their share in the collection is about 12%.
Pf growth 48h = Primary qHTS for delayed death inhibitors of the malarial parasite plastid, 48 hour incubation; P. falciparum luciferase growth in erythrocytes, 48 h; Potency, µM (top dose mostly 28.7 µM), most hits filed as inhibitors; hit rate 5.9% among 310,000; AID 504832, 2011
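Read-out is firefly luciferase luminescence from an integrated reporter in P. falciparum, so falling signal marks reduced parasite growth. Infected erythrocytes were at 2% hematocrit and 0.1% parasitemia (final) in Albumax-supplemented RPMI 1640.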
Pf growth 96h = Primary qHTS for delayed death inhibitors of the malarial parasite plastid, 96 hour incubation; hit rate 6.9% among 320,000; P. falciparum luciferase reporter growth, 96 h; AID 504834, 2011; Potency, µM (series often up to 28.7 µM), hits mostly inhibitors
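Delayed-death screen, second-generation endpoint: infected erythrocytes, 2% hematocrit, 0.05% parasitemia final; 96 hours at 37 C, 5% CO2; luciferase detection reagent; luminescence decrease equals reduced growth.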
Sm TGR block = qHTS Assay for the Inhibitors of Schistosoma Mansoni Peroxiredoxins. purified TGR, DTNB reduction, TNB absorbance 405 nm. Potency, µM (doses to about 114 µM), most hits filed as inhibitors. hit rate 3% among 360,000. AID 485364, 2010; note: nearly all actives have a fitted effect of over 60% in size
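TGR 20 nM + NADPH 100 uM (dispensed conc.), cpd preinc 15 min RT; start with NADPH (500 uM addition) then DTNB (15 mM addition). Kinetic TNB absorbance, 405 nm filter. Four-parameter Hill fit across titration.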
AmpC inh no detg = qHTS Inhibitors of AmpC Beta-Lactamase (assay without detergent); AmpC nitrocefin hydrolysis, absorbance 480 nm, 0.0001% Triton; Potency, µM (doses to about 57.1 µM), usual class: inhibitors; hit rate 0.52% among 330,000; note: nearly all actives have a fitted effect of over 20% in size
Target sequence (P00811 whole entry, looked up): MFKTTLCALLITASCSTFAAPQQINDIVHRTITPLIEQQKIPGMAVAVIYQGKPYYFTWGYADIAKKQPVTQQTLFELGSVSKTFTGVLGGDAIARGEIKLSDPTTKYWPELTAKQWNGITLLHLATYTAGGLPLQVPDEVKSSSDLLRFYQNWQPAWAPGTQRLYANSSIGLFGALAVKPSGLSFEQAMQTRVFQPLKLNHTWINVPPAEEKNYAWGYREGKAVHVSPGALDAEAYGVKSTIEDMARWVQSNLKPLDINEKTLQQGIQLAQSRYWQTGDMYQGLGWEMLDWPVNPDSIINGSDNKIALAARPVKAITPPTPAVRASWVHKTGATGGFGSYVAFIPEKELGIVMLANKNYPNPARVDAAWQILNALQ
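AmpC (5.3 nM in the dispensed reagent) in 20 mM phosphate pH 7.0 with 0.01% (detergent screen) or 0.0001% Triton X-100 was preincubated with compounds for 15 min at room temperature. Nitrocefin was then added from an 800 uM solution, and hydrolysis was followed at 480 nm.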
AmpC detergent = qHTS Inhibitors of AmpC Beta-Lactamase (assay with detergent); P00811; Potency, µM (series often up to 114 µM), most hits filed as inhibitors; AmpC hydrolysis of nitrocefin, absorbance 480 nm, 0.01% Triton; AID 485294, 2010; hit rate 0.041% among 370,000; note: nearly all actives have a fitted effect of over 25% in size
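20 mM phosphate pH 7.0 + 0.01% (detergent screen) or 0.0001% Triton X-100; 5.3 nM AmpC reagent; cpd preinc 15 min RT; nitrocefin (800 uM stock) to start; A480 q20 s × 4 min; Activity was normalised to no-enzyme and no-compound control wells.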
SARS PLP yeast = qHTS of Yeast-based Assay for SARS-CoV PLP | S. cerevisiae expressing SARS-CoV PLpro, growth rescue | Potency, µM (top dose mostly 32.9 µM), hits mostly activators | hit rate 0.19% among 330,000 | AID 485353, 2010; calls by dose curve; note: nearly all actives have a fitted effect of over 55% in size
Each line names hits and unclear results; the compound was inactive in the other large screens. Unless noted, calls come from the whole dose curve; as a rule, active = well fitted curve in the direction sought with a large enough effect; inconclusive = small, poorly fitted or top-dose-only effect, or another doubt; inactive = no such curve, though single readings can be large; an effect the other way counts as inactive or inconclusive.

CN(C)c1ccc(/C=C/c2nnnn2-c2ccccc2)cc1	Pf growth 96h 13.1µM
COc1cc(NC(=S)NC(=O)c2ccco2)ccc1NC(=O)C(C)C	Pf growth 96h inconclusive, Sm TGR block 25µM
Cc1ccccc1-n1nc2c(c1NC(=O)CCCl)CSC2	Sm TGR block 18µM
O=C(c1ccco1)[C@@H]1[C@@H]2C(=O)N(c3ccccc3)C(=O)[C@@H]2C2c3ccccc3C=CN21 (some centres undefined)	Pf growth 96h 4.65µM, Sm TGR block 56.2µM
COC(=O)c1c(-c2ccc(Br)cc2)noc1N	Pf growth 96h inconclusive (no result: Pf growth 48h)
CC1CC(=S)Nc2ccccc2N1C(=O)Nc1ccccc1 (centres undefined)	Pf growth 48h 3.3µM, Pf growth 96h inconclusive
Cc1nn2c(=O)cc(CSc3ccccc3NC(=O)c3ccccc3F)nc2s1	none
CCOC(=O)CC(=O)CSc1ccc2nnc(-c3ccccc3)n2n1	Pf growth 48h 3.7µM, Pf growth 96h inconclusive, AmpC inh no detg 0.159µM
CNC(=O)CN1C(=O)COc2ccc(S(=O)(=O)N3CCC(C)CC3)cc21	none (no result: Pf growth 48h, Pf growth 96h, AmpC inh no detg, SARS PLP yeast)
COC(=O)c1ccccc1NC(=O)Cn1c(CCC(=O)O)ccc1-c1cccs1	Sm TGR block 50.1µM (no result: Pf growth 96h)
COc1ccc(-c2cc(OC(=O)c3ccccc3Cl)c3c(C)oc(C)c3c(=O)c2)cc1OC	Sm TGR block inconclusive (no result: Pf growth 48h, Pf growth 96h, AmpC inh no detg, SARS PLP yeast)
O=C1NC(=O)N(c2ccccc2)C(=O)/C1=C\c1ccccc1[N+](=O)[O-]	Sm TGR block 3.5µM
CCN(CC)S(=O)(=O)c1ccc2oc(Nc3ccccc3)nc2c1	Pf growth 96h inconclusive
O=C(COC(=O)c1cc(-c2cccs2)nc2ccccc12)NCc1ccco1	Sm TGR block 40µM
COc1cc(NS(=O)(=O)c2ccc(NC(=S)NC(=O)c3sc4cc(F)ccc4c3Cl)cc2)nc(OC)n1	Pf growth 96h inconclusive
COc1ccc(C2c3ccc(O)cc3Oc3ncn(Cc4ccco4)c(=N)c32)cc1OC (centres undefined)	Pf growth 48h inconclusive
O=C(CCNS(=O)(=O)c1cccc2nonc12)NC1CCCCC1	Pf growth 96h inconclusive
CCN(CC)C(=O)C1CCC(CNS(=O)(=O)c2cccc3cccnc23)CC1 (centres undefined)	Pf growth 96h 14.7µM, AmpC detergent inconclusive
COc1ccc(N2CCN(C(=O)C3CC(O)CN3S(=O)(=O)c3ccc([N+](=O)[O-])cc3)CC2)cc1 (centres undefined)	none
Cc1ccc2cc3cc(C(=O)NCCCN4CCCCCC4)oc3nc2c1	Pf growth 48h inconclusive, Pf growth 96h inconclusive, Sm TGR block 31.6µM
C/C(=N\Nc1ccc(S(=O)(=O)Nc2ccccc2)cc1[N+](=O)[O-])c1ccc(N2CCOCC2)cc1	Pf growth 48h inconclusive, Pf growth 96h inconclusive (no result: Sm TGR block)
Cc1cc(C)c(S(=O)(=O)/N=C2\C=CC(=O)C(Cl)=C2)c(C)c1	Pf growth 96h inconclusive, Sm TGR block 4µM, AmpC inh no detg 5µM, AmpC detergent inconclusive (no result: Pf growth 48h)
O=C(CCCN1CCC(C(=O)c2ccc(F)cc2)CC1)c1ccc(F)cc1	Pf growth 48h inconclusive, AmpC detergent inconclusive
Cc1oc2c(c(C)cc3oc(=O)c(CC(=O)NCc4ccc(F)cc4)c(C)c32)c1C	none (no result: Pf growth 48h, Pf growth 96h, AmpC inh no detg, SARS PLP yeast)
N#CC1=C(N)N=C(SCc2cccc3ccccc23)C(C(N)=O)C12CCCCC2 (centres undefined)	Pf growth 96h 11.7µM, AmpC detergent inconclusive (no result: Pf growth 48h)
Cc1ccc(NC(=O)CN(C)CC(=O)N(C)Cc2ccccc2)cc1	Pf growth 48h inconclusive
CCOC(=O)c1sc2ncn(CC(=O)Nc3ccc(C)cc3C)c(=O)c2c1C	none (no result: Pf growth 48h, Pf growth 96h, AmpC inh no detg, SARS PLP yeast)
O=C(CCc1ccc(S(=O)(=O)NC2CCCCC2)cc1)NCc1ccccn1	Sm TGR block 35µM
Cc1nc(NC(=O)CC(C)C)sc1-c1csc(Nc2ccc(Cl)cc2Cl)n1	Pf growth 48h inconclusive, Pf growth 96h 9.3µM
Cc1ccc(C)c(S(=O)(=O)N2CCN(C(=O)CCCc3c[nH]c4ccccc34)CC2)c1	Pf growth 48h 14.7µM, Pf growth 96h inconclusive (no result: SARS PLP yeast)
Cc1ccc(Cc2c(C)nc3nc(SCC(=O)NCCC(C)C)nn3c2C)cc1	AmpC detergent inconclusive (no result: Pf growth 48h, Pf growth 96h, AmpC inh no detg, SARS PLP yeast)
CCC1=C2CC[C@H]3C(=O)N(CC)C(=O)[C@H]3[C@H]2[C@@]2(Cc3ccccc3)C(=NCCOC)OC(=O)N2C1=O	none
Cc1cc(OCC(=O)NCC(c2ccc(F)cc2)N2CCOCC2)ccc1Cl (centres undefined)	Pf growth 48h 9.28µM, Pf growth 96h 9.28µM
CN(CC(=O)Nc1ccc(F)cc1)C(=O)COc1ccccc1Cc1ccccc1	Pf growth 48h inconclusive, Pf growth 96h 5.2µM, AmpC inh no detg 35µM
CCC1=C(OC(=O)N(CC)CC)N2C(=O)OC(=NCCc3c[nH]c4ccccc34)[C@]2(C)[C@H]2C1=CC[C@H]1C(=O)N(C)C(=O)[C@H]12	Pf growth 48h 10µM, Pf growth 96h inconclusive
COc1ccc(C(=O)O)cc1S(=O)(=O)N1CCN(Cc2ccc3c(c2)OCO3)CC1	none (no result: Pf growth 48h, Pf growth 96h, Sm TGR block, AmpC detergent)
CCc1ccc2ncc3c(-c4ccc(C)cc4)nn(CC(=O)Nc4ccc(C)cc4)c3c2c1	none (no result: Pf growth 48h, Pf growth 96h, AmpC inh no detg, SARS PLP yeast)
COc1ccc(CCN2C(=O)CN(C3CCC(C)CC3)C(=O)C2c2ccc(OC(C)C)c(OC)c2)cc1OC (centres undefined)	none (no result: Pf growth 48h, Pf growth 96h, AmpC inh no detg, SARS PLP yeast)
O=C(NCCCO)Nc1ccc2nc(-c3ccco3)c(-c3ccco3)nc2c1	Sm TGR block 0.282µM (no result: Pf growth 96h)
Cc1cc(C)nc(NC(=NCCc2c[nH]c3ccc(Cl)cc23)NC(=O)c2ccccc2C)n1	none (no result: Pf growth 48h, Pf growth 96h, AmpC inh no detg, SARS PLP yeast)
N#Cc1ccc(NC(=O)CSc2nc3[nH]c(=O)cc(O)c3s2)cc1	Pf growth 48h inconclusive, Pf growth 96h 1.5µM
CN1CCC(=NNC(=O)c2cn(-c3ccccc3)nc2-c2ccccc2)CC1	AmpC inh no detg inconclusive
c1ccc(-c2csc(N3CCOCC3)n2)cc1	none (no result: Pf growth 96h)
c1ccc(N2N=C(c3cccs3)CC2c2ccco2)cc1 (centres undefined)	Pf growth 96h inconclusive
Cc1cccc(NC(=O)c2ccccc2Br)n1	Pf growth 96h 12µM (no result: Pf growth 48h)
COc1ccc(CCNC(=O)c2cc3c(=O)n4cccc(C)c4nc3n(Cc3ccco3)c2=N)cc1OC	Pf growth 48h 13.1µM, Pf growth 96h 1.65µM
CC(=O)N1CCN(c2ccc(NC(=S)NC(=O)c3ccc(C)c([N+](=O)[O-])c3)cc2)CC1	Sm TGR block 11µM
CCCCCn1c2c(c(=N)c3ccccc31)CCC2	Pf growth 48h 0.66µM, Pf growth 96h inconclusive
O=C(NCCCn1ccnc1)c1cn(-c2ccccc2)nc1-c1ccc(F)cc1	Pf growth 48h inconclusive, AmpC detergent inconclusive
O=C(CCCCCn1c(=S)[nH]c2cc3c(cc2c1=O)OCO3)N1CCN(Cc2ccccc2)CC1	Pf growth 48h 11.7µM
CCn1c(N2CCN(CC(=O)c3c[nH]c4ccccc34)CC2)nc2c1c(=O)[nH]c(=O)n2C	Pf growth 48h inconclusive

Source: PubChem
